Source: PubChem BioAssay AID1159580 (chemical genetic matrix, 2015)
Where “and” joins values, the source holds several entries; their conditions need not be identical. Equal values may be shown once. About 2,000 (36%) of roughly 5,500 compounds were called active. Another 18% or so got no clear call; they are omitted. Cut-off read from the data, not from the text of the source: active = normalized growth mostly below about 0.91 (no sharp cut-off); inconclusive = no clear call, values can overlap the other calls; inactive = mostly above about 0.92. Some of the results follow.

Experiment: chemical genetic growth profiling, strain panel (AID 1159580);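 note: tested at 20 µM; growth read once vehicle control cultures reached saturation at 30 °C; 1 = growth at the plate median or of vehicle wells; lower values mean less growth of the strain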
Conditions: S. cerevisiae deletion strains, growth OD

Measured: normalized growth

OC[C@H]1O[C@@H](O[C@H]2[C@H](O)[C@@H](O)[C@@H](O)O[C@@H]2CO)[C@H](O)[C@@H](O)[C@@H]1O
inactive: locus YAL013W, strain DEP1, active compounds read low 1.02 | locus YAL021C, strain ccr4, active compounds read low 1.01 | locus YAL026C, strain drs2, active compounds read low 1.01 | locus YAL030W, strain snc1, active compounds read low 1 | locus YBL061C, strain skt5, active compounds read low 1 | locus YBR009C, strain hhf1, active compounds read low 1.06 | locus YBR021W, strain FUR4, active compounds read low 1.04 | locus YBR023C, strain chs3, active compounds read low 1.01 | locus YBR171W, strain sec66, active compounds read low 0.996 | locus YBR229C, strain ROT2, active compounds read low 1 | locus YBR231C, strain swc5, active compounds read low 1 | locus YBR279W, strain paf1, active compounds read low 0.993 | locus YCL011C, strain gbp2, active compounds read low 1.02 | locus YCL016C, strain dcc1, active compounds read low 1.01 | locus YCL029C, strain bik1, active compounds read low 1.01 | locus YCL061C, strain MRC1, active compounds read low 1 | locus YCL069W, strain vba3, active compounds read low 1.01 | locus YCR088W, strain abp1, active compounds read low 0.997 | locus YDL005C, strain med2, active compounds read low 0.986 | locus YDL035C, strain GPR1, active compounds read low 1.04 | locus YDL040C, strain nat1, active compounds read low 0.994 | locus YDL074C, strain BRE1, active compounds read low 1.09 | locus YDL101C, strain DUN1, active compounds read low 1.01 | locus YDL134C, strain PPH21, active compounds read low 1.01 | locus YDL185W, strain tfp1, active compounds read low 1.02 | locus YDL192W, strain arf1, active compounds read low 1.03 | locus YDR001C, strain nth1, active compounds read low 0.999 | locus YDR069C, strain doa4, active compounds read low 0.981 | locus YDR101C, strain arx1, active compounds read low 1.02 | locus YDR137W, strain rgp1, active compounds read low 1.01 | locus YDR159W, strain sac3, active compounds read low 0.972 | locus YDR162C, strain NBP2, active compounds read low 1.02 | locus YDR195W, strain ref2 0.958 | locus YDR297W, strain sur2, active compounds read low 1 | locus YDR318W, strain mcm21, active compounds read low 0.994 | locus YDR334W, strain swr1, active compounds read low 0.996 | locus YDR335W, strain msn5, active compounds read low 1.01 | locus YDR388W, active compounds read low 1.02 | locus YDR392W, strain spt3, active compounds read low 0.957 | locus YDR502C, strain sam2, active compounds read low 0.992 | locus YEL003W, strain gim4, active compounds read low 1.02 | locus YEL037C, strain rad23, active compounds read low 1.01 | locus YEL061C, strain CIN8 (second series), active compounds read low 0.999 | locus YEL061C, strain CIN8, active compounds read low 1.01 | locus YER015W, strain faa2, active compounds read low 0.995 | locus YER016W, strain bim1, active compounds read low 1 | locus YER110C, active compounds read low 1.02 | locus YER111C, strain swi4, active compounds read low 1 | locus YER155C, strain BEM2 (second series), active compounds read low 0.987 | locus YER155C, strain BEM2, active compounds read low 1.02 | locus YER167W, strain BCK2, active compounds read low 1.01 | locus YFR010W, strain ubp6, active compounds read low 0.99 | locus YGL078C, strain dbp3, active compounds read low 1.03 | locus YGL086W, strain mad1, active compounds read low 1.04 | locus YGL167C, strain pmr1, active compounds read low 0.999 | locus YGL173C, strain kem1, active compounds read low 1 | locus YGL227W, strain vid30, active compounds read low 1 | locus YGL240W, strain doc1, active compounds read low 1.03 | locus YGL248W, strain PDE1, active compounds read low 1.01 | locus YGL253W, strain hxk2, active compounds read low 1.03 | locus YGR078C, strain PAC10, active compounds read low 1.03 | locus YGR135W, strain pre9, active compounds read low 1.02 | locus YGR252W, strain gcn5, active compounds read low 1 | locus YHR013C, strain ard1, active compounds read low 0.997 | locus YHR027C, strain rpn1, active compounds read low 1.02 | locus YHR030C, strain SLT2, active compounds read low 1.01 and 0.972 | locus YHR079C, strain IRE1 (second series), active compounds read low 1.01 | locus YHR079C, strain IRE1, active compounds read low 0.96 | locus YHR094C, strain hxt1, active compounds read low 1.05 | locus YHR129C, strain ARP1, active compounds read low 1.02 | locus YHR142W, strain chs7, active compounds read low 1.02 | locus YHR200W, strain rpn10, active compounds read low 1.02 | locus YIL066C, strain RNR3, active compounds read low 1.02 | locus YIL073C, strain SPO22, active compounds read low 1.12 | locus YIL125W, strain kgd1, active compounds read low 1.01 | locus YIR030C, strain dcg1, active compounds read low 1.01 | locus YJL092W, strain hpr5, active compounds read low 1.02 | locus YJL095W, strain BCK1 (second series), active compounds read low 0.995 | locus YJL095W, strain BCK1, active compounds read low 1.02 and 1.06 | locus YJL115W, strain asf1, active compounds read low 0.99 | locus YJL129C, strain trk1, active compounds read low 0.987 | locus YJL134W, strain LCB3, active compounds read low 1 | locus YJL154C, strain vps35, active compounds read low 0.991 | locus YJL164C, strain tpk1, active compounds read low 1.02 | locus YJL166W, strain qcr8, active compounds read low 1.03 | locus YJL168C, strain set2, active compounds read low 1.03 | locus YJL187C, strain SWE1 (second series), active compounds read low 1.02 | locus YJL187C, strain SWE1, active compounds read low 1 | locus YJR043C, strain POL32, active compounds read low 1.02 | locus YJR066W, strain TOR1, active compounds read low 0.921
